# Results taken from PubChem BioAssay (EPA / NIEHS).
# Results filed as inconclusive are left out. Active and inactive are the calls of the source. The calls were made as follows: active = hit-call score of the fitted dose curve at least 0.9, where 1 is the maximum; inconclusive = response in the unintended direction; inactive = score below 0.9.
# Target: Oxysterols receptor LXR-beta (Homo sapiens) (UniProt P55055)
# Test: ATG_LXRb_TRANS: Attagene TRANS-FACTORIAL HepG2 Assay for human Liver X Receptor beta (LXRb) (AID 2282981)
# Conditions: HepG2 Attagene TRANS GAL4-LXRb reporter, mRNA
# How it was run: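 Gain-of-signal mRNA reporter endpoint, DMSO as negative control. Transiently transfected HepG2 cells carrying the NR-Gal4 chimera and GAL4-UAS reporter units were treated 24 h; transcripts quantified by RT-PCR and capillary electrophoresis fluorescence.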
# Chain of Oxysterols receptor LXR-beta (Homo sapiens) (P55055 whole entry, looked up): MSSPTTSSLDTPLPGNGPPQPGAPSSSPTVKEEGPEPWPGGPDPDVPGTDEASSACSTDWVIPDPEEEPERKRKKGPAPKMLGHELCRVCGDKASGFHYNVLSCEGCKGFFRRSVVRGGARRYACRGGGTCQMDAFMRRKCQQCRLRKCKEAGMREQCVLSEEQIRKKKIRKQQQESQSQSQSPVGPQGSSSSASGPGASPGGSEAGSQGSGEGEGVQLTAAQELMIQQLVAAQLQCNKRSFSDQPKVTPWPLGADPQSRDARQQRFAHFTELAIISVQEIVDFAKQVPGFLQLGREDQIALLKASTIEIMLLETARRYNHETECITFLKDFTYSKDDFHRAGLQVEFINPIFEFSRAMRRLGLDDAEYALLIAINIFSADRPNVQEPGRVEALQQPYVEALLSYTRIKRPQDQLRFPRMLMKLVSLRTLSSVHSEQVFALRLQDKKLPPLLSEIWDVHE
SMILES,outcome,AC50
COC(=O)Nc1nc2ccccc2[nH]1,inactive,
CCCCC(CC)COC(=O)c1ccc(C(=O)OCC(CC)CCCC)c(C(=O)OCC(CC)CCCC)c1 (stereo not given),inactive,
CCC[CH2][Sn]([Cl])([CH2]CCC)[CH2]CCC,inactive,
O=C1CCCO1,inactive,
CCC12COCN1COC2,inactive,
CNC(=O)Oc1cccc2c1OC(C)(C)C2,inactive,
OCCOCCO,inactive,
CN(C)C(=O)Nc1ccc(Cl)cc1,inactive,
CCCSC(=O)N(CCC)CCC,inactive,
OCCCl,inactive,
O=[N+]([O-])C(Br)(CO)CO,,9.14 nM (active)
Clc1ccc(C(c2ccc(Cl)cc2)C(Cl)Cl)cc1,inactive,
Nc1ccc(Cl)cc1N,inactive,
c1ccc2c(c1)oc1ccccc12,inactive,
